# Reference: ChEMBL document CHEMBL3433997, “St. Jude Leishmania screening dataset” (2016)
# Experiments:
# Type in all cases: functional
# [1] = molecular target: Solute carrier family 2, facilitated glucose transporter member 1 (Homo sapiens) (UniProt P11166); assay: ST_JUDE_LEISH: Cytotoxicity at 2uM final concentration against transgenic Leishmania Mexicana promastigotes LmGLUT1 that are glucose transport deficient and complemented with the human glucose transporter GLUT1. Activity is measured by DNA content using SYBR green in vitro
# Chain of Solute carrier family 2, facilitated glucose transporter member 1 (Homo sapiens) (P11166 whole entry): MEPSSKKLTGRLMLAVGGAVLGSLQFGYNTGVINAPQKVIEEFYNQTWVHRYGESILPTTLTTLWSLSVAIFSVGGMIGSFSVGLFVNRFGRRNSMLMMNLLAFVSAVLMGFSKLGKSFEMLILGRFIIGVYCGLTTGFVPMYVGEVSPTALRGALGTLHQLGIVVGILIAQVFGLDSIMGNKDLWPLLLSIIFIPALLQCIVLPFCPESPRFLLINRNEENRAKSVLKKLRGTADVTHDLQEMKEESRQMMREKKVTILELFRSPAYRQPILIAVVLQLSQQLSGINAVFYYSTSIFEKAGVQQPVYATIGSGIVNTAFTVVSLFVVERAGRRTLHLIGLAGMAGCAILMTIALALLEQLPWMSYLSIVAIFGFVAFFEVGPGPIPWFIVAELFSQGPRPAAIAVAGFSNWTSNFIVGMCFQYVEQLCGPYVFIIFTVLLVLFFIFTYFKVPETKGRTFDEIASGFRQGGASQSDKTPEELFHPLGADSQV
# [2] = molecular target: Hexose transporter 1 (Plasmodium falciparum) (UniProt O97467); assay: ST_JUDE_LEISH: Cytotoxicity at 2uM final concentration against transgenic Leishmania Mexicana promastigotes LmPfHT that are glucose transport deficient and complemented with the Plasmodium falciparum hexose transporter. Activity is measured by DNA content using SYBR green in vitro
# [3] = molecular target: Glucose transporter (Leishmania mexicana) (UniProt O61059); assay: ST_JUDE_LEISH: Cytotoxicity at 2uM final concentration against transgenic Leishmania Mexicana promastigotes LmGT2 that are glucose transport deficient and complemented with the L. Mexicana glucose transporter 2. Activity is measured by DNA content using SYBR green in vitro
Structure (SMILES),inhibition [1],inhibition [2],inhibition [3]
CC1(C)N=C(N)N=C(N)N1c1ccc2ccccc2c1,3.26%,3.3%,4.01%
NC(=O)c1ccc(C(=O)Nc2cccc(-c3ccc(-c4nc5cc(C(F)(F)F)ccc5[nH]4)cc3)c2)cc1,-2.41%,-0.2%,-2.73%
O=C(Nc1cccc(-c2cccc(-c3nc4cc(C(F)(F)F)ccc4[nH]3)c2)c1)c1ccncc1,5.04%,7.47%,2.56%
CC(C)c1ccc(-c2noc(SCC(=O)N3CCCCC3C)n2)cc1 (configuration not stated),-2.1%,1.89%,-2.55%
